Screening results deposited in PubChem BioAssay by several laboratories.
An excerpt weighted towards active compounds, which were near 4% of everything screened.
FAS-TE inh: FAS thioesterase (human) inhibition | P49327 | actives 0.67% (n = 360,000) | recombinant FAS-TE, OMFH fluorogenic substrate, fluorescence endpoint | inhibition, % at 15 µM;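 active = compounds whose normalised, plate-corrected inhibition of enzyme fluorescence in the single-dose primary screen is 50% or more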;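 also: 0% = DMSO with enzyme and 100% = substrate without enzyme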
NR3A LBD binder: NR3A (human) ligand-binding domain modulation; Tm shift relative to glycine control, % at 25 µM; AID 1259313; NR3A LBD differential scanning fluorimetry, Tm shift; 0% = protein alone, 100% = glycine-bound protein; actives 2.5% (n = 340,000);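 active = melting temperature shift of at least 10% of the positive control shift, at one fixed dose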
aDG glyco act: alpha-DG glycosylation activation; Pro5-aDG cells, alpha-DG glycosylation AlphaScreen (IIH6); 0% Pro5, 100% B10-LARGE cell signal; activation, % at 10 µM; actives 0.22% (n = 360,000); AID 624168;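 active = activation of at least 8% versus controls, or a plate z-score of at least 8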;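 also: Pro5 are CHO cells carrying HIG-tagged alpha-DG that lacks glycosylation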
ADAM17 inh: inhibitors of human ADAM17 | P78536 | inhibition, % at 6.95 µM | recombinant ADAM17, EDANS/DABCYL FRET peptide cleavage | actives 0.83% (n = 370,000) | AID 720648;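 active = inhibition above the mean of compounds lying between control limits plus 3 SD, set per campaign, cut at about 8.5% in these data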;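 also: 0% = DMSO-only wells as the low control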
ADAM10 inh: inhibits human ADAM10 | recombinant ADAM10, EDANS/DABCYL FRET peptide cleavage, 3 h | inhibition, % at 7 µM | actives 0.62% (n = 370,000);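 active = inhibition above a per-campaign cutoff equal to the mean of compounds falling between control-based bounds plus 3 SD, cut at about 20% in these data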;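 also: 0% = DMSO wells while the 100% control is not disclosed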
Target sequence (O14672 214-748 limits assumed): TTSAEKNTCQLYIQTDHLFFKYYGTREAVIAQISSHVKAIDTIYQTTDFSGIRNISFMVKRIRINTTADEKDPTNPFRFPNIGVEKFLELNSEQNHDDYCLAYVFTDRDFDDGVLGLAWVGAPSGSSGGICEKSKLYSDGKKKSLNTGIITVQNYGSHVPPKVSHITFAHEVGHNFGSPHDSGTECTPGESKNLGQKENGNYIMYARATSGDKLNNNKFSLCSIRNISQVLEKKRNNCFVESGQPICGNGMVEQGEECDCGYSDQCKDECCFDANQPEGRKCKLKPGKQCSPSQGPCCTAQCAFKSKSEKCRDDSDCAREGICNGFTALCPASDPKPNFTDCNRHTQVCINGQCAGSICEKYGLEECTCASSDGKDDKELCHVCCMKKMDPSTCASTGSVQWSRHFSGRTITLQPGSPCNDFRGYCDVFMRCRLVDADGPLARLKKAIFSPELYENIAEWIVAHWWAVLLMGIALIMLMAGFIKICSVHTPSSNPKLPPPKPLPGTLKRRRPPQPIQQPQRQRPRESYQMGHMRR
Starred values were filed as active, the others as inactive; i = inactive; / = not tested or not shown.

SMILES	FAS-TE inh	NR3A LBD binder	aDG glyco act	ADAM17 inh	ADAM10 inh
COc1ccc(C(=O)Nc2cc(C)nn2-c2cccc(F)c2)cc1	-3.5	-0.6	0.0	-4.1	-0.1
Cc1ccc2nc(-c3ccc(NC(=O)CN4C(=O)NC(C)(c5ccc(OC(F)F)cc5)C4=O)cc3)sc2c1 (configuration not stated)	-1.9	34.6*	0.4	-57.7	-179.5
NC(=O)CC[C@H](NC(=O)c1ccc(F)cc1)C(=O)OCC(=O)Nc1c(F)c(F)c(F)c(F)c1F	-4.4	11.5*	-0.1	-0.8	-0.1
Nc1[nH]n(-c2ccccc2)c(=O)c1N=Nc1ccccc1[N+](=O)[O-]	6.3	21.0*	-0.6	-2.4	-2.1
O=C(c1cc(-c2ccccc2)n[nH]1)N1CCN(S(=O)(=O)c2ccccc2)CC1	1.9	-2.7	-0.1	2.3	1.2
COC(=O)c1ccc(N2CCN(CC(=O)c3ccc(C)cc3)CC2)c([N+](=O)[O-])c1	-10.7	0.3	0.0	-10.9	-21.5
COC(=O)N(C)C[C@@H]1OCc2cnnn2CCCC(=O)N([C@H](C)CO)C[C@H]1C	-2.9	/	0.2	5.2	0.5
Cc1ccccc1OCc1nc(-c2ccccc2)no1	13.0	1.8	0.0	-2.4	0.2
CCc1nnc(NS(=O)(=O)c2ccc(NC(=O)c3cccc([N+](=O)[O-])c3)cc2)s1	-8.7	-1.6	-0.5	-3.5	1.2
O=C(N/N=C/C1C(c2ccccc2)C1(Cl)Cl)c1cccc(Br)c1 (configuration not stated)	16.3	-1.6	2.3	-1.3	3.3
CC(=O)Nc1sc(NC(=O)c2ccccc2)nc1-c1cccs1	-2.0	18.3*	-0.3	-1.0	-10.2
C/C(=N\Nc1ccc([N+](=O)[O-])cc1)c1cccc(N)c1	11.3	29.1*	-0.1	-0.9	4.3
CN(CC(=O)Nc1ccc(F)cc1)S(=O)(=O)c1ccc2c(c1)c(=O)n(C)c(=O)n2C	-1.4	10.5*	0.9	-4.1	0.9
Cc1cc(Nc2ccccc2)n(-c2ccccc2)n1	-3.8	-4.2	0.2	-0.5	5.2
O=C1OCc2ccc(NC(=O)c3c(F)cccc3Cl)cc21	-1.3	0.1	0.1	-3.4	3.1
Cc1cccc2cc3c(N)c(C#N)sc3nc12	7.5	35.5*	0.0	-7.4	-25.6
O=C(COc1ccccc1[N+](=O)[O-])Nc1ccc2oc(=O)ccc2c1	-3.8	-22.5	-0.2	-0.2	-5.9
CCN(CC)c1ccc(C=Nc2ccc(C)cc2)c(O)c1	11.6	13.1*	0.1	1.4	1.5
Cc1ccc(S(=O)(=O)Nc2ccccc2CNc2ncc(Br)cc2Br)cc1	32.2	-1.3	0.8	-2.8	4.7
Cc1ccc(N2C(=O)C(CN3CCOCC3)C2c2ccccc2)cc1 (configuration not stated)	-0.2	0.0	0.0	0.3	2.1
O=C(Nc1ccc2c(c1)C(=O)OC2)c1ccccc1Cl	-2.0	-0.4	0.0	-4.0	-3.0
CCC(CNc1cc(OC)cc2cccnc12)NC1CCCCC1 (configuration not stated)	-3.2	-1.2	7.1*	-3.2	-11.2
COc1ccc(CN(C)C(=O)c2cc(S(=O)(=O)N3CCCCCC3)ccc2OC)cc1OC	-3.4	0.7	0.5	-0.9	5.3
O=C(O)C(Cc1ccccc1)N1C(=O)c2c(Cl)c(Cl)c(Cl)c(Cl)c2C1=O (configuration not stated)	-28.8	11.3*	-0.1	0.5	-2.9
CCn1c(-c2ccccc2Cl)nn(CC(=O)NCCc2ccccc2)c1=S	-4.7	0.6	0.1	-1.0	8.6
SMILES	FAS-TE inh	NR3A LBD binder	aDG glyco act	ADAM17 inh	ADAM10 inh
CN(C)c1nc(N/N=C/c2ccccc2O)nc(Nc2ccc(F)cc2)n1	9.9	37.6*	1.1	-1.9	4.0
CC(=NNC(=S)Nc1ccccc1Cl)c1ccccn1	1.9	-3.1	-0.5	2.2	0.8
CCCC1CC(C)(C(=O)CSc2n[nH]c(-c3ccccc3)n2)OC1=O (configuration not stated)	-7.4	5.2	-0.3	-0.5	11.7
COc1ccccc1Cc1c(C(C)(C)C)nc2cc(C)c(Br)c(C)n12	25.5	/	0.0	-2.7	-4.2
CCN1C(=O)[C@H]2[C@@H](c3ccc(-c4ccccc4)cc3)N[C@@](C)(C(=O)OC)[C@H]2C1=O	-2.8	-1.3	0.1	-3.5	7.6
CCN1CCN(C(CNS(=O)(=O)c2ccc(OC)cc2)c2cccnc2)CC1 (configuration not stated)	-8.1	0.6	0.0	-8.2	-8.8
COc1ccc(C(=O)NCCSCc2ccco2)cc1OC	-8.8	2.8	-0.1	-2.1	2.7
N#C/C(=C(/O)COc1ccc(Br)cc1)c1nnc2n1CCCCC2	-5.6	0.3	-0.1	0.5	-8.5
O=C(CCCc1c[nH]c2ccccc12)NCCc1c[nH]c2ccccc12	8.0	15.5*	0.2	7.7	19.1
CCOC(=O)c1[nH]c(C)c(CN(CCc2ccc(OC)c(OC)c2)C(=O)CCCC(=O)O)c1C	-5.1	14.6*	-0.5	0.6	8.8
CCOc1ccc(-c2n[nH]c(C)c2-c2ccccc2OC)c(O)c1	-1.9	-15.5	0.2	4.3	19.1
O=C(CN(Cc1cccs1)C(=O)CN1C(=O)COc2ccccc21)NCc1ccco1	-4.5	-0.5	0.0	-0.2	0.9
CC1CCc2cc(F)ccc2N1C(=O)CSc1nnc2c(n1)[nH]c1ccc(F)cc12 (configuration not stated)	-2.3	24.4*	0.0	-0.2	1.1
Cc1[nH][nH]c(=O)c1C(c1cc([N+](=O)[O-])ccc1O)c1c(C)[nH][nH]c1=O	-8.7	10.2*	-0.2	1.3	1.6
COCCn1c(=NC(C)=O)sc2cc([N+](=O)[O-])ccc21	1.4	27.1*	-0.1	-2.1	-2.1
CC(CC(=O)Nc1cccc(Cl)c1)c1ccccc1 (configuration not stated)	0.3	-5.9	0.1	-1.4	1.0
COc1ccccc1NC(=O)Nc1nc(CC(=O)Nc2cc(F)ccc2F)cs1	21.7	20.7*	0.1	3.7	12.8
CC(C)(C)c1nnc2sc(SCC(=O)c3ccc(Cl)cc3)nn2c1=O	50.8*	-25.5	-0.3	/	/
Cc1[nH]c2ccccc2c1/C=N/NC(=O)c1cccc(Br)c1	7.1	16.4*	-0.2	/	/
Cc1ccc2nc(-c3ccc(NC(=O)CN(c4ccccc4C)S(C)(=O)=O)cc3)sc2c1	19.8	15.0*	3.5	-131.7	-387.2
COc1ccccc1-c1nnc(SCC(=O)NCc2c(C)c(Cl)cc(C(C)C)c2O)o1	35.5	23.0*	0.1	-4.0	5.0
O=C(Cc1cccs1)N(Cc1cccs1)C1(C(=O)NC2CCCCC2)CCCCC1	16.9	-0.3	0.3	-3.8	6.2
O=C(CSc1nc2ccccc2[nH]1)Nc1nc(-c2ccc(Br)cc2)cs1	17.2	34.5*	0.2	4.9	10.6
CC1CCC(N2CCN(S(=O)(=O)Cc3ccccc3)CC2)CC1 (configuration not stated)	-4.4	-1.0	0.0	0.3	0.6
COc1ccc(NC(=O)CCNS(=O)(=O)c2cc(Br)cnc2N)cc1OC	-4.5	2.9	-0.5	-1.2	-7.5
Cc1cc(NC(=O)CSCC(=O)OCC(=O)c2ccc(Br)cc2)no1	-0.2	/	0.0	-4.0	-12.2
CCCc1nc2ccccc2c(C(=O)OCC(=O)Nc2cccc(S(=O)(=O)N3CCOCC3)c2)c1CC	27.4	7.9	0.0	16.8*	32.1*
COc1ccc(Cc2nc3c4c(ncn3n2)Oc2c(ccc3ccccc23)C4c2ccc(OC)c(OC)c2)cc1 (configuration not stated)	19.6	0.9	-0.5	0.6	4.4
